Experimental data taken from PubChem BioAssay (NCATS).
Records with an inconclusive call do not appear. Active and inactive are the calls of the source. Unless noted, calls follow the shape of the full dose curve.

Experiments:
[1] = biological target: Single-stranded DNA cytosine deaminase (Homo sapiens) (UniProt Q9GZX7); test: Validation qHTS assay for inhibitors of Activation Induced Cytidine Deaminase (AID): AID signal (AID 1347429; active = well fitted curve in the direction sought with a large enough effect; an effect the other way counts as inactive or inconclusive); conditions: Recombinant AID, FRET ssDNA deamination with UDG, fluorescence; series mostly up to 115 µM
How it was run: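 AID+UDG coupled FRET deamination; cpds up to 114 uM final; DJC20/DJC23 substrate, 4 hr RT; NaOH stop, 30 min RT; read Ex 540/Em 590.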

[2] = Primary qHTS for inhibitors of La Crosse Virus (LACV) - induced cell death in SH-SY5Y cells (AID 1508616; active = well fitted curve in the direction sought with a large enough effect; an effect the other way counts as inactive or inconclusive;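 also: top concentration of the series differs between compounds; higher means more rescue of cells from virus-induced death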); conditions: SH-SY5Y LACV cytopathicity rescue, ATP luminescence, 6 d; series mostly up to 9.63 µM
How it was run: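 Cytopathicity rescue screen: compounds pinned onto SH-SY5Y cells, which are then infected with LACV (MOI 0.01) and held 6 days at 37C. Percent activity is scaled between infected DMSO control and uninfected DMSO control.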

[3] = biological target: Calcium and integrin-binding protein 1 (Homo sapiens) (UniProt Q99828); test: Validation qHTS for Identification of Calcium Integrin Binding protein 1 (CIB1) Competitor (AID 1508618; active = well fitted curve in the direction sought with a large enough effect; an effect the other way counts as inactive or inconclusive); conditions: CIB1-GST / FITC-alphaIIb peptide fluorescence polarization; series mostly up to 114 µM
How it was run: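 Displacement of FITC-alphaIIb peptide (100 nM) from CIB1-GST (1 uM) is monitored by polarization in quantitative HTS format; buffer carries 5 mM CaCl2 and 125 mM NaCl at pH 7.4, incubations are at room temperature.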

[4] = Primary qHTS for small molecule stabilizers of the endoplasmic reticulum resident proteome: Secreted ER Calcium Modulated Protein (SERCaMP) assay (AID 1508630; active = well fitted curve in the direction sought with a large enough effect; an effect the other way counts as inactive or inconclusive); conditions: SH-SY5Y GLuc-SERCaMP (Gaussia luciferase released on ER calcium loss) secretion, thapsigargin, luminescence; series mostly up to 38.4 µM
How it was run: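 The SH-SY5Y reporter protocol was run at 3 concentrations up to 38.3 uM (primary) or 11 concentrations (follow-up): 16 h compound, 100 nM thapsigargin for 4 h, then extracellular luciferase luminescence.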

[5] = biological target: Calcium and integrin-binding protein 1 (Homo sapiens) (UniProt Q99828); test: Primary qHTS for Identification of Calcium Integrin Binding Protein 1 (CIB1) Competitor (AID 1508620; active = well fitted curve in the direction sought with a large enough effect; an effect the other way counts as inactive or inconclusive;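 also: GST tagged CIB1 binding a fluorescein labelled alphaIIb integrin peptide tracer; top concentration of the series differs between compounds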); conditions: CIB1-GST / FITC-alphaIIb peptide fluorescence polarization; series mostly up to 57.7 µM
How it was run: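 Fluorescence polarization competition: GST-tagged CIB1 (1 uM final) preincubated with compound 15 min at room temperature, then FITC-labelled alphaIIb peptide (100 nM final) added. After 15 min at room temperature, polarization read at Ex 480/Em 540.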

[6] = Primary qHTS for inhibitors of SARS-S pseudo-typed particle cell entry (AID 1479145); conditions: SARS-S pseudotyped particle cell entry, luciferase reporter; series mostly up to 57.1 µM; also: nearly all actives have a fitted effect of over 45% in size
[7] = Primary qHTS for Huh7 cytotoxicity: counterscreen for inhibitors of MERS-S pseudotyped particle cell entry (AID 1479147); conditions: cell viability read-out; series mostly up to 57.1 µM
[8] = Primary qHTS for inhibitors of MERS-S pseudo-typed particle cell entry (AID 1479149); conditions: MERS-S pseudotyped particle entry, luciferase; series mostly up to 57.1 µM; also: nearly all actives have a fitted effect of over 60% in size
[9] = Primary qHTS for Vero E6 cytotoxicity: counterscreen for inhibitors of SARS-S pseudo-typed particle cell entry (AID 1479150); conditions: cell viability; series mostly up to 57.1 µM

Measured: Potency

Calcium and integrin-binding protein 1 (Homo sapiens), sequence (Q99828 whole entry, looked up): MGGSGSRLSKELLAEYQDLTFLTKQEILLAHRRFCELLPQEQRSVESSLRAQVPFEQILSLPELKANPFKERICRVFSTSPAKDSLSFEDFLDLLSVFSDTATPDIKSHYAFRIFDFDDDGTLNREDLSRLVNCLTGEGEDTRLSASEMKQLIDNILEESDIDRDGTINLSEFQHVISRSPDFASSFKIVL
Single-stranded DNA cytosine deaminase (Homo sapiens), sequence (Q9GZX7 whole entry, looked up): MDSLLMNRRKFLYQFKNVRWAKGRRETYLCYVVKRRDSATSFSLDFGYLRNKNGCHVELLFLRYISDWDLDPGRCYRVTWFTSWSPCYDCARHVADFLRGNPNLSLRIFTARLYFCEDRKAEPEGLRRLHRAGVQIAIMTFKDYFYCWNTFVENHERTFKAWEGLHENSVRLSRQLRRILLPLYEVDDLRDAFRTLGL

CN[C@@H]1C[C@@H](c2ccc(Cl)c(Cl)c2)c2ccccc21
inactive: [1] | [2] | [3] | [4]

NC(N)=NOCCC(N)C(=O)O (stereo unspecified)
inactive: [1] | [2] | [3] | [4]

C[C@]12N[C@H](Cc3ccccc31)c1ccccc12
inactive: [1] | [2] | [3] | [4]

c1ccc(CCCN2CCN(CCOC(c3ccccc3)c3ccccc3)CC2)cc1
inactive: [1] | [3] | [5] | [4]

C/C(=C1\CCOC(=O)S1)N(C=O)Cc1cnc(C)nc1N
inactive: [6] | [7] | [8] | [9]

CCN1CCN(c2cc3c(cc2F)c(=O)c(C(=O)O)cn3C2CC2)CC1
inactive: [6] | [7] | [8] | [9]

CCCCC(CC)COC(=O)c1ccc(N(C)C)cc1 (stereo unspecified)
inactive: [6] | [7] | [8] | [9]

CC(=O)Nc1ccc(O)cc1
inactive: [6] | [7] | [8] | [9]

Cn1c(NCCN(CCO)CCCc2ccc([N+](=O)[O-])cc2)cc(=O)n(C)c1=O
inactive: [6] | [7] | [8] | [9]
